Assay outcomes as filed in PubChem BioAssay.
EWS-Fli block – blocks EWS/Fli oncoprotein-driven transcription | inhibition, % at 12.6 µM | A673 NR0B1-luciferase reporter, viability-normalised | AID 651661 | actives 0.67% (n = 350,000);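 active = mean inhibition of at least 50% after viability correction, with every replicate also passing that limit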;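 also: firefly luciferase signal divided by Alamar Blue viability fluorescence both relative to DMSO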
LMP1 NFkB inh – Epstein-Barr LMP1 NF-kappaB reporter inhibition | actives 0.69% (n = 350,000) | inhibition, % at 12.5 µM | LMP1-induced NF-kappaB luciferase reporter cells, luminescence; in the data active = inhibition above about 41%;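 also: 0% = neutral control wells and 100% = reference inhibitor control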
LGR2 antag – inhibitors of bursicon-induced Drosophila LGR2 receptor cAMP signaling; HEK293 LGR2, CRE-luciferase, bursicon-stimulated, 4 h; inhibition, % at 9.99 µM; actives 0.35% (n = 380,000); AID 720647;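 active = drop in luminescence signal, shown as inhibition above about 50% in the replicate tests, limit read from the data, passing the limit was not always enough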;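 also: agonist challenge used bursicon conditioned medium at about half maximal strength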
TROY NFkB inh – blocks TROY-dependent signaling in reporter cells. actives 0.98% (n = 360,000). inhibition, % at 10 µM. Q293 LMP1-TROYcd NF-kB luciferase reporter, 4 h. AID 1347056;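 active = compounds whose plate-normalised and pattern-corrected inhibition of the luciferase reporter signal at the single screening dose is 50% or more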
PAX8 reporter – PAX8 transcriptional activity inhibition | RMG-I TPO-luciferase reporter, SteadyGlo, 24 h | inhibition, % at 12.6 µM | actives 1.2% (n = 360,000);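 active = mean replicate inhibition at least 60% with every replicate also reaching 60%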;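 also: luciferase light reporting Pax8 driven TPO promoter activity; plate controls were median of neutral control wells for no effect and mitoxantrone controls for full effect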
TWEAK-Fn14 inh – TWEAK-Fn14 signaling inhibition. actives 2% (n = 360,000). inhibition, % at 10 µM. TWEAK-stimulated Fn14 reporter cells, luciferase luminescence, 8 h; in the data active = inhibition above about 50%
Active calls of the source: *. An excerpt weighted towards active compounds, which were near 3.1% of everything screened.

How did COc1ccccc1-c1cn(CC[C@@H]2CC[C@@H](NC(=O)C3CCCC3)[C@H](CO)O2)nn1 do in these assays?
LGR2 antag: 13; PAX8 reporter: -11

Results for COc1cccc(S(=O)(=O)NCC(=O)Nc2ccc(C(C)(C)C)cc2)c1 ?
EWS-Fli block: 5; LMP1 NFkB inh: -6; LGR2 antag: 2; TROY NFkB inh: 19; PAX8 reporter: 88*; TWEAK-Fn14 inh: 12

Results for Cc1c(Cc2ccccc2)sc(/N=C/c2ccc3ccccc3c2)c1C(N)=O ?
LMP1 NFkB inh: -12; TROY NFkB inh: -64; TWEAK-Fn14 inh: 60*

Results for Cc1noc(C)c1NC(=O)N(C)C[C@H]1Oc2c(NC(=O)NC3CCCCC3)cccc2C(=O)N([C@@H](C)CO)C[C@H]1C ?
EWS-Fli block: -3; LGR2 antag: -1

What do the screens show for `Cc1noc(C)c1NC(=O)Nc1cccc2c1O[C@@H](CN(C)C(=O)Nc1ccc(F)cc1)[C@@H](C)CN([C@@H](C)CO)C2=O`?
EWS-Fli block: -9; LGR2 antag: -13

How did CCCN1C[C@@H](C)[C@H](OC)CN(C)C(=O)c2cc(NS(=O)(=O)c3cn(C)cn3)ccc2OC[C@@H]1C do in these assays?
EWS-Fli block: -1; LGR2 antag: 1; PAX8 reporter: 7

What do the screens show for `CCc1ccc(OCCCC(=O)Nc2ccc(S(=O)(=O)Nc3cc(C)nc(C)n3)cc2)cc1`?
EWS-Fli block: 4; LMP1 NFkB inh: 1; LGR2 antag: -34; TROY NFkB inh: 18; PAX8 reporter: -1; TWEAK-Fn14 inh: 55*

How did CCc1ccc(OCC(=O)NC(NC(=S)Nc2ccccc2C)C(Cl)(Cl)Cl)cc1 (stereo unspecified) do in these assays?
EWS-Fli block: 22; LMP1 NFkB inh: 8; LGR2 antag: 22; TROY NFkB inh: 51*; PAX8 reporter: 116*; TWEAK-Fn14 inh: 44

How did O=C(CSc1nc2ccccc2[nH]1)NC1CCCc2ccccc21 (stereo unspecified) do in these assays?
EWS-Fli block: -12; LMP1 NFkB inh: 4; TROY NFkB inh: -4; PAX8 reporter: -10; TWEAK-Fn14 inh: 21

Results for C[C@H]1CN([C@@H](C)CO)S(=O)(=O)c2ccc(/C=C/c3ccccc3)cc2O[C@@H]1CN(C)C(=O)Nc1cc(F)ccc1F ?
EWS-Fli block: -5; LGR2 antag: -13; PAX8 reporter: -18

How did Cc1ccc(NC(=O)c2ccc(CN3CCN(C)CC3)cc2)cc1Nc1nccc(-c2cccnc2)n1 do in these assays?
EWS-Fli block: 2; LMP1 NFkB inh: 77*; LGR2 antag: 7; TROY NFkB inh: -12; PAX8 reporter: -24; TWEAK-Fn14 inh: -8

What do the screens show for `C(=N\Nc1nc2ccccc2[nH]1)/c1c[nH]c2ccccc12`?
LMP1 NFkB inh: -53; LGR2 antag: -58; TROY NFkB inh: -25; TWEAK-Fn14 inh: 51*

How did Cc1cc2c(cc1C)CSC(c1c(O)ccc3ccccc13)SC2 do in these assays?
LMP1 NFkB inh: 5; TROY NFkB inh: 49; PAX8 reporter: 49; TWEAK-Fn14 inh: 75*

Results for CCCOc1ccc(-c2nc(SCc3ccccc3)[nH]c(=O)c2C#N)cc1OC ?
EWS-Fli block: 17; LMP1 NFkB inh: 10; LGR2 antag: 6; TROY NFkB inh: 51*; PAX8 reporter: -6; TWEAK-Fn14 inh: -24

How did CCC(=O)N[C@@H]1CC[C@@H](CCn2cc(C3CC3)nn2)O[C@H]1CO do in these assays?
EWS-Fli block: 3; LGR2 antag: 6; PAX8 reporter: -3

How did COc1ccccc1-c1nnc(NC(=O)CCS(=O)(=O)c2ccc(F)cc2)o1 do in these assays?
EWS-Fli block: 0; LMP1 NFkB inh: 7; LGR2 antag: 13; TROY NFkB inh: 7; PAX8 reporter: 74*; TWEAK-Fn14 inh: -8

How did CS(=O)(=O)N1[C@@H]2c3ccc(-c4ccc(F)cc4)c(=O)n3C[C@H]1[C@H](CO)[C@H]2C(=O)N1CCOCC1 do in these assays?
EWS-Fli block: -2; LGR2 antag: 2

How did c1ccc(Oc2ncnc3oc(-c4ccccc4)cc23)cc1 do in these assays?
LMP1 NFkB inh: -5; TROY NFkB inh: 3; TWEAK-Fn14 inh: 96*

How did CCCCCCN1C[C@@H](n2cc(-c3ccc(F)cc3)nn2)[C@H](O)C[C@@H]1c1ccc(Cl)cc1 do in these assays?
EWS-Fli block: 23; LMP1 NFkB inh: 7; LGR2 antag: inconclusive; TROY NFkB inh: 41; PAX8 reporter: 89*; TWEAK-Fn14 inh: 44

Results for C[C@@H]1CCCCO[C@H](CN(C)C(=O)CCC(F)(F)F)[C@@H](C)CN([C@H](C)CO)C(=O)c2cc(NC(=O)NC3CCCCC3)ccc2O1 ?
EWS-Fli block: 3; LGR2 antag: -15

Results for COc1ccccc1-c1cn(CC[C@H]2CC[C@H](NC(=O)CCN3CCCCC3)[C@H](CO)O2)nn1 ?
EWS-Fli block: 2; LGR2 antag: 11; PAX8 reporter: 4

How did CN(C)C(=O)c1ccc(-n2cnc3ccccc3c2=O)cc1 do in these assays?
EWS-Fli block: 6; LMP1 NFkB inh: -51; LGR2 antag: -13; TROY NFkB inh: -31; PAX8 reporter: 11; TWEAK-Fn14 inh: -8

How did C[C@@H]1CCCCO[C@@H](CN(C)C(=O)C2CCCCC2)[C@@H](C)CN([C@@H](C)CO)C(=O)c2cc(NS(=O)(=O)c3ccc(F)cc3)ccc2O1 do in these assays?
EWS-Fli block: 2; LGR2 antag: 16; PAX8 reporter: 1

What do the screens show for `Cc1cccc(OCc2nc(-c3cccnc3)no2)c1`?
EWS-Fli block: -38; LMP1 NFkB inh: -8; LGR2 antag: -14; TROY NFkB inh: -46; PAX8 reporter: 92*; TWEAK-Fn14 inh: -18

How did COC(=O)[C@H](C)NC(=O)Nc1cccc(C)c1 do in these assays?
LMP1 NFkB inh: 49*; LGR2 antag: 6; TROY NFkB inh: 4; TWEAK-Fn14 inh: 7

How did COc1cc(/C=C/C(=O)N2C(=O)c3cccc(N)c3C2=O)cc(OC)c1OC do in these assays?
EWS-Fli block: -4; LMP1 NFkB inh: -30; LGR2 antag: 1; TROY NFkB inh: -37; PAX8 reporter: 1; TWEAK-Fn14 inh: 92*

What do the screens show for `COc1cc(NC(=O)Cn2ncc(Cl)c(Cl)c2=O)c(C)cc1[N+](=O)[O-]`?
EWS-Fli block: 76*; LMP1 NFkB inh: 81*; LGR2 antag: 105*; TROY NFkB inh: 68*; PAX8 reporter: 91*; TWEAK-Fn14 inh: 98*

How did CO[C@@H](CN(C)C(=O)c1ccccc1F)[C@H](C)CN([C@H](C)CO)S(=O)(=O)c1ccc(C)cc1 do in these assays?
EWS-Fli block: 3; LGR2 antag: -24

How did CC(=O)N1[C@H](C(=O)N2CCCCC2)[C@@H](CO)[C@@H]2Cn3c(ccc(-c4ccccc4)c3=O)[C@@H]21 do in these assays?
EWS-Fli block: 0; LGR2 antag: 33

What do the screens show for `COc1ccc(C(=O)Nc2cccc3cccnc23)cc1OC`?
EWS-Fli block: -60; LMP1 NFkB inh: -1; LGR2 antag: -31; TROY NFkB inh: -39; TWEAK-Fn14 inh: 0

Results for CCS(=O)(=O)N1CC2(CN(C(=O)c3ccc(F)cc3)[C@H](CO)c3[nH]c4cc(OC)ccc4c32)C1 ?
EWS-Fli block: 6; LGR2 antag: -9

What do the screens show for `C[C@H]1CN([C@@H](C)CO)C(=O)Cc2cc(NS(C)(=O)=O)ccc2O[C@H]1CN(C)Cc1ccc(-c2ccccc2)cc1`?
LGR2 antag: 2; PAX8 reporter: -3
